# Whole data set: some 16,000 sequences, median “rpm ratio (pull-down/input)” near 0.94, cut for the highest 2% near 1.7. What follows is part of a selection rich in the highest values, with near analogues and random picks from the rest.
# Molecular target: T1, MBP-FoxP1dN (Mus musculus, UniProt P58462 326-579)
# T1 sequence: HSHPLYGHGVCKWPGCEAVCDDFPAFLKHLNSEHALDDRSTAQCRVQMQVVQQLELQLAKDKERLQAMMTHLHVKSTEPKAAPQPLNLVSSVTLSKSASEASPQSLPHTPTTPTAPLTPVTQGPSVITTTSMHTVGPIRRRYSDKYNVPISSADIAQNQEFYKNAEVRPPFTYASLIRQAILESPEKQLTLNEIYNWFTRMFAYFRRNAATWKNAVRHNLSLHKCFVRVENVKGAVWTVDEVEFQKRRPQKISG
# Experiment: PD-seq (MBP pull-down with sequencing); 20 mM Tris-HCl pH 7.5, 100 mM NaCl, 1.5 mM MgCl2, 0.4 uM protein, 0.1 uM dsDNA library, 30 min, room temperature, amylose pull-down; high values mean tight binding
# Conditions: protein: recombinant; tags: His6-MBP; chain copies: 2; dsDNA, one strand shown
# Outline: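 In Tris pH 7.5 buffer with NaCl and MgCl2, 0.4 µM His6-MBP-tagged mouse FoxP3 or FoxP1 fragment lacking the N-terminus, from E. coli, met 0.1 µM Klenow-filled double-stranded degenerate DNA library for 30 min at room temperature. Three washes on amylose resin followed capture of the complexes, then proteinase K release of DNA, PCR barcoding and Illumina sequencing. Binding is taken as pooled-replicate reads-per-million enrichment of pull-down relative to input.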
row,Sequence,binding signal
1,GATGATTGTTCTCCCAGCTGATGAATTGGCTTTCTCGAGTAAACAAATTTTCCTAATCTTTCTGTTCAAGCGCCATCTAC,0.862 RPM ratio (pull-down/input)
2,GATGATTGTTCTCCCAGCTGATGAATTCTCCTATTCGAGTAAACAAATTTTCCTAATCTTTCTGTTCAAGCGCCATCTAC,0.943 RPM ratio (pull-down/input)
3,GATGATTGTTCTCCCAGCTGATGAATTGCGGCAGTCGAGTAAACAAATTTTCCTAATCTTTCTGTTCAAGCGCCATCTAC,0.919 RPM ratio (pull-down/input)
4,GATGATTGTTCTCCCAGCTGATGAATTTCTTTGGTCGAGTAAACAAATTTTCCTAATCTTTCTGTTCAAGCGCCATCTAC,0.881 RPM ratio (pull-down/input)
5,GATGATTGTTCTCCCAGCTGATGAATTGTTCGTTTCGAGTAAACAAATTTTCCTAATCTTTCTGTTCAAGCGCCATCTAC,1.15 RPM ratio (pull-down/input)
6,GATGATTGTTCTCCCAGCTGATGAATTCCTGTTATCGAGTAAACAAATTTTCCTAATCTTTCTGTTCAAGCGCCATCTAC,1.65 RPM ratio (pull-down/input)
7,GATGATTGTTCTCCCAGCTGATGAATTTGTACCATCGAGTAAACAAATTTTCCTAATCTTTCTGTTCAAGCGCCATCTAC,1.17 RPM ratio (pull-down/input)
8,GATGATTGTTCTCCCAGCTGATGAATTTCTTGCATCGAGTAAACAAATTTTCCTAATCTTTCTGTTCAAGCGCCATCTAC,1.27 RPM ratio (pull-down/input)
9,GATGATTGTTCTCCCAGCTGATGAATTTACTTCTTCGAGTAAACAAATTTTCCTAATCTTTCTGTTCAAGCGCCATCTAC,1.33 RPM ratio (pull-down/input)
10,GATGATTGTTCTCCCAGCTGATGAATTACAACAATCGAGTAAACAAATTTTCCTAATCTTTCTGTTCAAGCGCCATCTAC,2.1 RPM ratio (pull-down/input)
11,GATGATTGTTCTCCCAGCTGATGAATTGATGATATCGAGTAAACAAATTTTCCTAATCTTTCTGTTCAAGCGCCATCTAC,1.21 RPM ratio (pull-down/input)
12,GATGATTGTTCTCCCAGCTGATGAATTACGATTGTCGAGTAAACAAATTTTCCTAATCTTTCTGTTCAAGCGCCATCTAC,1.16 RPM ratio (pull-down/input)
13,GATGATTGTTCTCCCAGCTGATGAATTATATCAATCGAGTAAACAAATTTTCCTAATCTTTCTGTTCAAGCGCCATCTAC,1.16 RPM ratio (pull-down/input)
14,GATGATTGTTCTCCCAGCTGATGAATTCTGTACCTCGAGTAAACAAATTTTCCTAATCTTTCTGTTCAAGCGCCATCTAC,0.846 RPM ratio (pull-down/input)
15,GATGATTGTTCTCCCAGCTGATGAATTGTGTTTTTCGAGTAAACAAATTTTCCTAATCTTTCTGTTCAAGCGCCATCTAC,2.33 RPM ratio (pull-down/input)
16,GATGATTGTTCTCCCAGCTGATGAATTTACCATCTCGAGTAAACAAATTTTCCTAATCTTTCTGTTCAAGCGCCATCTAC,1.19 RPM ratio (pull-down/input)
17,GATGATTGTTCTCCCAGCTGATGAATTCCTATTGTCGAGTAAACAAATTTTCCTAATCTTTCTGTTCAAGCGCCATCTAC,2.02 RPM ratio (pull-down/input)

row,Sequence,binding signal
1,GATGATTGTTCTCCCAGCTGATGAATTGCCCCCATCGAGTAAACAAATTTTCCTAATCTTTCTGTTCAAGCGCCATCTAC,0.972 RPM ratio (pull-down/input)
2,GATGATTGTTCTCCCAGCTGATGAATTGCTGATGTCGAGTAAACAAATTTTCCTAATCTTTCTGTTCAAGCGCCATCTAC,1.22 RPM ratio (pull-down/input)
3,GATGATTGTTCTCCCAGCTGATGAATTGGAACGTTCGAGTAAACAAATTTTCCTAATCTTTCTGTTCAAGCGCCATCTAC,0.904 RPM ratio (pull-down/input)
4,GATGATTGTTCTCCCAGCTGATGAATTTCGAGTTTCGAGTAAACAAATTTTCCTAATCTTTCTGTTCAAGCGCCATCTAC,0.851 RPM ratio (pull-down/input)
5,GATGATTGTTCTCCCAGCTGATGAATTGGTCCCATCGAGTAAACAAATTTTCCTAATCTTTCTGTTCAAGCGCCATCTAC,0.976 RPM ratio (pull-down/input)
6,GATGATTGTTCTCCCAGCTGATGAATTTGTTTGATCGAGTAAACAAATTTTCCTAATCTTTCTGTTCAAGCGCCATCTAC,1.47 RPM ratio (pull-down/input)
7,GATGATTGTTCTCCCAGCTGATGAATTTTATTAGTCGAGTAAACAAATTTTCCTAATCTTTCTGTTCAAGCGCCATCTAC,1.28 RPM ratio (pull-down/input)
8,GATGATTGTTCTCCCAGCTGATGAATTTATTCTGTCGAGTAAACAAATTTTCCTAATCTTTCTGTTCAAGCGCCATCTAC,1.12 RPM ratio (pull-down/input)
9,GATGATTGTTCTCCCAGCTGATGAATTGTATATATCGAGTAAACAAATTTTCCTAATCTTTCTGTTCAAGCGCCATCTAC,1.6 RPM ratio (pull-down/input)
10,GATGATTGTTCTCCCAGCTGATGAATTATTTTACTCGAGTAAACAAATTTTCCTAATCTTTCTGTTCAAGCGCCATCTAC,1.2 RPM ratio (pull-down/input)
11,GATGATTGTTCTCCCAGCTGATGAATTTGATTCCTCGAGTAAACAAATTTTCCTAATCTTTCTGTTCAAGCGCCATCTAC,0.839 RPM ratio (pull-down/input)
12,GATGATTGTTCTCCCAGCTGATGAATTAGTTATATCGAGTAAACAAATTTTCCTAATCTTTCTGTTCAAGCGCCATCTAC,1.07 RPM ratio (pull-down/input)
13,GATGATTGTTCTCCCAGCTGATGAATTTAATTTGTCGAGTAAACAAATTTTCCTAATCTTTCTGTTCAAGCGCCATCTAC,1.25 RPM ratio (pull-down/input)
14,GATGATTGTTCTCCCAGCTGATGAATTGTGGTTATCGAGTAAACAAATTTTCCTAATCTTTCTGTTCAAGCGCCATCTAC,1.27 RPM ratio (pull-down/input)
15,GATGATTGTTCTCCCAGCTGATGAATTGGCGATTTCGAGTAAACAAATTTTCCTAATCTTTCTGTTCAAGCGCCATCTAC,0.865 RPM ratio (pull-down/input)
16,GATGATTGTTCTCCCAGCTGATGAATTGCTCGACTCGAGTAAACAAATTTTCCTAATCTTTCTGTTCAAGCGCCATCTAC,0.946 RPM ratio (pull-down/input)

# Source: PMC12820563, “FoxP3 forms a head-to-head dimer in vivo and stabilizes its multimerization on adjacent microsatellites”
